The values that follow come from PubChem BioAssay (Tox21).

The nature of experiment [1]: qHTS assay to identify small molecule antagonists of the sonic hedgehog signaling (Shh) pathway (AID 1259369). Note: nearly all actives have a fitted effect of over 45% in size. Note: potency is the fitted concentration of half-maximal effect. In a few lines:
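Screening used 3T3Gli1-Luc cells at 2,000 per well, compounds delivered in DMSO, and conditioned medium as agonist stimulus; plates incubated 24hr at 37 C and 5% CO2 before a 30min luciferase step.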
(Quantitative high-throughput screening tests each substance at several concentrations.)

Experiment [2] is described as follows: qHTS assay to identify small molecule agonists of the androgen receptor (AR) signaling pathway in the presence of an antagonist - cell viability counter screen (AID 1259379; active = well fitted curve in the direction sought with a large enough effect in the repeat runs; an effect the other way counts as inactive or inconclusive; note: nearly all actives have a fitted effect of over 25% in size; note: potency is the fitted concentration of half-maximal effect). Summed up: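 In MDA-kb2 cells (human breast carcinoma, MMTV-luciferase), compounds at 15 concentrations plus 3.0uM nilutamide; 16 hr, 37C, 0% CO2; CellTiter-Fluor fluorescence read for viability.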

A short description of experiment [3]: qHTS assay to identify small molecule agonists of the estrogen receptor beta (ER-beta) signaling pathway - cell viability counter screen (AID 1259380; active = well fitted curve in the direction sought with a large enough effect in the repeat runs; an effect the other way counts as inactive or inconclusive; note: nearly all actives have a fitted effect of over 30% in size; note: potency is the fitted concentration of half-maximal effect). Summed up: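 Viability of ER-beta-UAS-bla HEK293T cells was determined by CellTiter-Glo luminescence following 16 hr treatment with test compounds at 37C.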
Experiment [4] concerns the target Androgen receptor (Homo sapiens) (UniProt P10275). Kind of experiment: qHTS assay to identify small molecule agonists of the androgen receptor (AR) signaling pathway in the presence of an antagonist (AID 1259381). Note: nearly all actives have a fitted effect of over 15% in size. In a few lines: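 Here, 15-concentration compound series were pin-transferred onto MDA-kb2 MMTV-luciferase cells already dosed with nilutamide (3.0uM final). After 16hr at 37C, ONE-Glo was added and luminescence read 30min later at room temperature.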

Experiment [5] is described as follows: qHTS assay to identify small molecule antagonists of the estrogen receptor beta (ER-beta) signaling pathway - cell viability counter screen (AID 1259382; active = well fitted curve in the direction sought with a large enough effect in the repeat runs; an effect the other way counts as inactive or inconclusive; note: nearly all actives have a fitted effect of over 55% in size; note: potency is the fitted concentration of half-maximal effect). Summed up: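 Tox21 10K library tested in qHTS format on ER-beta-bla HEK293T cells stimulated with 1nM E2; 16 hr treatment at 37C. Same-well CellTiter-Glo luminescence served as the cell viability measure.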

Experiment [6] addresses Estrogen receptor (Homo sapiens) (UniProt P03372). Description: qHTS assay to identify small molecule agonists of the estrogen receptor alpha (ER-alpha) signaling pathway in the presence of an antagonist (AID 1259383). Note: top concentration of the series differs between compounds; nearly all actives have a fitted effect of over 15% in size. Summed up: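 In VM7Luc4E2 cells, 4,000 per well, compounds at 15 concentrations were co-incubated 22hr at 37C with 10.0nM final ICI-182,780. Luminescence from the stably transfected 4×ERE-luciferase reporter was recorded 30min after ONE-Glo addition.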

The target of experiment [7] is Estrogen receptor beta (Homo sapiens) (UniProt Q92731). Kind of experiment: qHTS assay to identify small molecule agonists of the estrogen receptor beta (ER-beta) signaling pathway (AID 1259377; active = well fitted activation curve with a large enough effect in the signal ratio in the repeat runs, not every such curve was filed as active; the % refers to the signal ratio; note: potency is the fitted concentration of half-maximal effect). In a few lines: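 ER-beta-UAS-bla HEK293T (GripTite) cells carrying a UAS-driven beta-lactamase reporter, in medium with 2% charcoal-stripped FBS, were exposed to compounds for 16 hr at 37C; LiveBLAzer B/G FRET substrate was then added and fluorescence read after 2 hours at room temperature.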

Experiment [8] in a line: qHTS assay to identify small molecule agonists or antagonists of the thyroid stimulating hormone receptor (TSHR) signaling pathway - wild type cell line counter screen (AID 1259384). Summed up:
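Counter screen in untransfected Hek293: compounds (15-point titration, triplicate) plus phosphodiesterase inhibitor Ro20-1724 added after 18 h plating; 30 min RT. Intracellular cAMP via competitive d2/cryptate immunoassay, 1 h incubation.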

The target of experiment [9] is Thyrotropin receptor (Homo sapiens) (UniProt P16473). Kind of experiment: qHTS assay to identify small molecule antagonists of the thyroid stimulating hormone receptor (TSHR) signaling pathway (AID 1259385). Note: nearly all actives have a fitted effect of over 20% in size. Note: potency is the fitted concentration of half-maximal effect. Summed up: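 Antagonist mode: compound-treated TSHR-expressing HEK293 cells were stimulated with 1.5 ng/mL TSH (final) in presence of Ro20-1724 for 30 min at RT. HTRF cAMP detection after 1 h; each compound tested at 15 concentrations, triplicate.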

Experiment [10] deals with Estrogen receptor beta (Homo sapiens) (UniProt Q92731). Kind of experiment: qHTS assay to identify small molecule antagonists of the estrogen receptor beta (ER-beta) signaling pathway (AID 1259378; active = well fitted inhibition curve with a large enough effect in the signal ratio in the repeat runs, not every such curve was filed as active; the % refers to the signal ratio; note: potency is the fitted concentration of half-maximal effect). In a few lines:
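Antagonist mode: compounds added to beta-lactamase reporter HEK293T ER-beta-UAS cells stimulated with E2 (1nM final), 16 hr at 37C. LiveBLAzer B/G FRET substrate, 2 hours room temperature, fluorescence read-out.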

Values joined by “and” are separate entries in the source; they are usually repeats but may differ in a detail not shown here. Equal values may be shown once. Records with an inconclusive call do not appear. A structure can be active in one record and inactive in another. Active and inactive are the calls of the source. Unless noted, calls come from the whole dose curve.

Sequence of Estrogen receptor beta (Homo sapiens) (Q92731 whole entry, looked up): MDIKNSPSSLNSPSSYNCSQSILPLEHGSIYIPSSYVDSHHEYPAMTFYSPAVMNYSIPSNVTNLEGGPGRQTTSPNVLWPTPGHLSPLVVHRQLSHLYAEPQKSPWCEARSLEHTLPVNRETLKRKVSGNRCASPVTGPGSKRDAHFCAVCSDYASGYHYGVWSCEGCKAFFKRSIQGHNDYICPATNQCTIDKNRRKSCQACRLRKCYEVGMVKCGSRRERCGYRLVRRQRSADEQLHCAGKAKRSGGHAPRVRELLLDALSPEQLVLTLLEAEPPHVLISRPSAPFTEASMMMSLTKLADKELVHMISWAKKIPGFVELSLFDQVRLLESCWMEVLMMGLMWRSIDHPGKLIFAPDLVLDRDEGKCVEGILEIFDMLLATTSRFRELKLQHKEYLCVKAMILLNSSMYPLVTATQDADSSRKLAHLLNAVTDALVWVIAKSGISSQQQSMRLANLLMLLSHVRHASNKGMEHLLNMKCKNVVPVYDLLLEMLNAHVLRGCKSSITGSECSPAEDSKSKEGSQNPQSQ
Sequence of Estrogen receptor (Homo sapiens) (P03372 whole entry, looked up): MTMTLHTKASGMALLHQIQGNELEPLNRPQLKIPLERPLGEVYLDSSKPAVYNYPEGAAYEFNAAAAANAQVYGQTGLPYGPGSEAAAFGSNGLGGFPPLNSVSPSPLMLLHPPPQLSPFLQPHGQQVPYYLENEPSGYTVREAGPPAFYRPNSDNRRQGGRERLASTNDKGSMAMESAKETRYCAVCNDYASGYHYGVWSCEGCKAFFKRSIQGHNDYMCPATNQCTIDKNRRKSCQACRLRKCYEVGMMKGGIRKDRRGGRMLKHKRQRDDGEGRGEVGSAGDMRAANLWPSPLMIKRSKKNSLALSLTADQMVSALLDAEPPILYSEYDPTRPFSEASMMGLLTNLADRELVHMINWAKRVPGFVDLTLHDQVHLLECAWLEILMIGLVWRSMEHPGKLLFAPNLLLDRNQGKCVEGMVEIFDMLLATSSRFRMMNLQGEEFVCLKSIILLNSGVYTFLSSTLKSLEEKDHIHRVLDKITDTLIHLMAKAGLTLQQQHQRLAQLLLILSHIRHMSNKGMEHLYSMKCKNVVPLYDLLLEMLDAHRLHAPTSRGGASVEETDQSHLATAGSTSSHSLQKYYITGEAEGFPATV
Sequence of Thyrotropin receptor (Homo sapiens) (P16473 whole entry, looked up): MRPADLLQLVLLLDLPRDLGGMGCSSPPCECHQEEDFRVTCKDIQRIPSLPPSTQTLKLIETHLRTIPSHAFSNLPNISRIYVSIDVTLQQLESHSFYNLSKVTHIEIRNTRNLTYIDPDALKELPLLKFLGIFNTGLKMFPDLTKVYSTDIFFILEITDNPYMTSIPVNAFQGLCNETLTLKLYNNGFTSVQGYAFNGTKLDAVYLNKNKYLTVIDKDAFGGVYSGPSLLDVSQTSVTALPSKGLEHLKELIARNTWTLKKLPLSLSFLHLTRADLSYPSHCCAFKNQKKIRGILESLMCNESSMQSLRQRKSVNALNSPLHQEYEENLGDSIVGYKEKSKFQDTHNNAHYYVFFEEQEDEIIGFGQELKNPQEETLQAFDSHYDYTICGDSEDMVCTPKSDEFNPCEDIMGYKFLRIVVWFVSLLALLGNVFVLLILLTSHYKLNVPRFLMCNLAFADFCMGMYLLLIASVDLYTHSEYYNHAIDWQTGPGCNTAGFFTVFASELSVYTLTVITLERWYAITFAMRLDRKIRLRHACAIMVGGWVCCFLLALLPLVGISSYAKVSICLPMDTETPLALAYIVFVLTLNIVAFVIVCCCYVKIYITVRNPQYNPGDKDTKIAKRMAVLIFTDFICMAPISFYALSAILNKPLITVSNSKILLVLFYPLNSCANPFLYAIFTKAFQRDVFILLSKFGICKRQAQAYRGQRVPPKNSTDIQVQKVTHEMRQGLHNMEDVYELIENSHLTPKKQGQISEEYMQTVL
Sequence of Androgen receptor (Homo sapiens) (P10275 whole entry, looked up): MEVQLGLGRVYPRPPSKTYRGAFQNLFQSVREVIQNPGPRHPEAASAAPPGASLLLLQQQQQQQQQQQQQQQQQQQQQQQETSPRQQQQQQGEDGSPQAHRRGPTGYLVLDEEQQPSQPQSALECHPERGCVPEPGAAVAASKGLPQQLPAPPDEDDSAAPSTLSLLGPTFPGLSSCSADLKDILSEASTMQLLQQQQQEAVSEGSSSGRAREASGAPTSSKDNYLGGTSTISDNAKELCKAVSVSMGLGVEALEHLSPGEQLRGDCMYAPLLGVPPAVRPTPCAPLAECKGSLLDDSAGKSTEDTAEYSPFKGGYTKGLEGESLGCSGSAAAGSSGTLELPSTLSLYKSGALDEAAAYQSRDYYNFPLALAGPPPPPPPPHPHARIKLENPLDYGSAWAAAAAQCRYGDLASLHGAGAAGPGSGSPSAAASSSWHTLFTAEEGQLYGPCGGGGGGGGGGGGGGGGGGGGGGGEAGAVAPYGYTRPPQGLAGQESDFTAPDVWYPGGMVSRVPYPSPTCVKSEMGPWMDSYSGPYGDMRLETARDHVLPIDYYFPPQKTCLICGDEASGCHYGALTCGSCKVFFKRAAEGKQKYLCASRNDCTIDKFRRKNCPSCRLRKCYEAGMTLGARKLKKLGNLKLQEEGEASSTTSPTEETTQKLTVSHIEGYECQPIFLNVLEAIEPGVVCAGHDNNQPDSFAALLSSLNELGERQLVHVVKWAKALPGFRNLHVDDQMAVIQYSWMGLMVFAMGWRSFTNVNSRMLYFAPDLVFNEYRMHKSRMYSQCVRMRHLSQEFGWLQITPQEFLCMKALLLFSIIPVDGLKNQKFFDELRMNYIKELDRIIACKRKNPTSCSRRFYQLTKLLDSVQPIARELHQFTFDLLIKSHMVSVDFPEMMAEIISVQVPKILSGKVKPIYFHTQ

For the molecule `ClCCl`, the Potency entry in experiment [1], in experiment [2], in experiment [3], in experiment [5] and in experiment [6] was “inactive” throughout. Also, the outcome in experiment [4] was inactive.

Turning to `CC1=Nc2ccccc2C1(C)C`, the Potency result in [1], in experiment [7], in [3] and in experiment [9] was “inactive” throughout. Besides, the result in experiment [8] was inactive.

Regarding `O=C(c1ccc(O)c(O)c1)c1ccc(O)cc1O`, the Potency was 2.43 µM (active) in [1], 1.37 µM (active) in experiment [7] and 68.5 µM (active) in experiment [2]. Besides, the Potency result in [3] and in experiment [5] was “inactive” throughout.

Consider `C[Si](Cl)(c1ccccc1)c1ccccc1`, for which the Potency result in experiment [1], in experiment [7], in experiment [2], in experiment [3], in experiment [5] and in [6] was “inactive” each time. Besides, the Potency result in experiment [9] is “inactive”. Further, the result in experiment [8] was inactive.

As to `COc1cc(C)ccc1O`, the Potency result in [1], in experiment [10], in [2], in experiment [3], in [6] and in experiment [9] was “inactive” each time. In experiment [8], the molecule was called inactive.

Take `Cc1cc(-n2nc3ccc(Cl)cc3n2)c(O)c(C(C)(C)C)c1`: the Potency result in experiment [1], in [7], in experiment [2], in experiment [5] and in [9] was “inactive” throughout. Also, the molecule was called inactive in experiment [8].

In the case of `CN1CCC[C@@H]1CCO[C@](C)(c1ccccc1)c1ccc(Cl)cc1`, the Potency in experiment [1] is 26.6 µM (active); in experiment [10] it was 18.8 µM (active); in experiment [2], 29.8 µM (active); in experiment [3], 23.7 µM (active); in experiment [9], 29.8 µM (active). The call in [8] was inactive.

Turning to `CCCCCCCCCCCCOC(=O)c1ccc(O)cc1`, the Potency result in experiment [1], in experiment [7], in experiment [2], in experiment [3] and in experiment [5] was “inactive” each time. The outcome in experiment [4] was inactive.

As to `O=C(O)CCN(C1(C(=O)NO)CCCC1)S(=O)(=O)c1ccc(Oc2ccc(F)cc2)cc1`, the Potency result in experiment [1], in experiment [7], in experiment [2], in experiment [3], in [5] and in [9] was “inactive” throughout. Also, in experiment [8], the call was inactive.

Consider `CCCCC(CC)COC(=O)CCCCC(=O)OCc1ccccc1` (stereo unspecified), for which the Potency result in experiment [1], in [7], in [2], in experiment [3], in [5] and in experiment [6] was “inactive” in each case. In addition, the Potency result in experiment [9] was “inactive”. In addition, the molecule was classed as inactive in experiment [8].

In the case of `CC1(C)[C@@H](O)CC[C@]2(C)[C@H]3C(=O)C=C4[C@@H]5C[C@@](C)(C(=O)O)CC[C@]5(C)CC[C@@]4(C)[C@]3(C)CC[C@@H]12`, the Potency result in [1], in experiment [7], in experiment [2], in [5] and in [6] was “inactive” each time. The result in [4] and in experiment [8] was inactive.

`CCC(CC)(CC(=O)Nc1cccc(/C=C/c2nc(C3CCC3)cs2)c1)C(=O)O`: the Potency entry in experiment [1] and in experiment [2] was “inactive” throughout. In addition, in experiment [3], the Potency was 7.5 µM (active).

`COc1cccc2c1C(=O)c1c(O)c3c(c(O)c1C2=O)C[C@@](O)(C(C)=O)C[C@@H]3O[C@H]1C[C@H](N)[C@H](O)[C@H](C)O1`: the Potency in [1] is 0.0194 µM (active); in experiment [10], 4.22 µM (active); in [2] it was 30.8 µM (active) and 11.9 µM (active); in experiment [3], 77.4 µM (active) and inactive. For the same molecule, the Potency entry in [5] was “inactive”.

Turning to `Cc1cc(C(C#N)c2ccc(Cl)cc2)c(Cl)cc1NC(=O)c1cc(I)cc(I)c1O` (stereo unspecified), the figures for the Potency in [1], in experiment [3] and in experiment [5] were 26.6 µM (active), 11.9 µM (active) and 23.7 µM (active), respectively. For the same molecule, the Potency entry in [7] was “inactive”.

In the case of `OC/C=C/CO`, the Potency result in experiment [1], in [10], in experiment [2], in experiment [3], in experiment [6] and in [9] was “inactive” throughout. Moreover, the call in experiment [8] was inactive.

As for `Fc1ccc(C(c2ccc(F)cc2)N2CCNCC2)cc1`, in [1], the Potency was 2.98 µM (active). The Potency entry in experiment [7], in experiment [10], in [5], in experiment [6] and in experiment [9] was “inactive” each time. In addition, the result in experiment [4] and in [8] was inactive.

Take `Cc1c(C)c([N+](=O)[O-])c(C(C)(C)C)c([N+](=O)[O-])c1C`: the Potency entry in experiment [1], in experiment [7], in experiment [2], in experiment [3], in [5] and in experiment [6] was “inactive” throughout. Moreover, the Potency entry in experiment [9] is “inactive”. Moreover, the molecule was classed as inactive in experiment [8].
